Bioassay records as filed in PubChem BioAssay.
TNAP act mid DEA: activators of human TNAP at intermediate phosphate acceptor; P05186; activation factor at 20 µM; purified TNAP, CDP-star luminescence, 100 mM DEA, 30 min; hits give high values; scale: 0 levamisole-inhibited, 1 vehicle-only enzyme; AID 813; 64,000 tested, under 10 active;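 active means activation factor of at least 2 at 20 µM, relative to controls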
Target sequence (P05186 whole entry, looked up): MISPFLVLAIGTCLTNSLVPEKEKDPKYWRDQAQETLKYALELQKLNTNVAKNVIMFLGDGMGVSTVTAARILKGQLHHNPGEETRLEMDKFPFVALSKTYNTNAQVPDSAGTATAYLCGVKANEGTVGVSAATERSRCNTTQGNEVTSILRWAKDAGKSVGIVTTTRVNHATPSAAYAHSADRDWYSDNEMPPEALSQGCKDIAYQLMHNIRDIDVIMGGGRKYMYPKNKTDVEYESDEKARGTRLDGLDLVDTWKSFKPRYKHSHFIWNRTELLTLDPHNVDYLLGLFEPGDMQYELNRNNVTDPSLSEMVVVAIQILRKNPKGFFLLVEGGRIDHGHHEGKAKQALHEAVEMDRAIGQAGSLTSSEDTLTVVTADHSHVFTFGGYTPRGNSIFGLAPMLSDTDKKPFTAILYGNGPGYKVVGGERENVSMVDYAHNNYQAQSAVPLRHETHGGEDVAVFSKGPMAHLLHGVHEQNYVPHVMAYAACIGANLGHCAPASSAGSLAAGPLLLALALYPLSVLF
Candida biofilm: kills Candida albicans biofilms; inhibition, % at 6 µM; C. albicans biofilm + clotrimazole, Alamar Blue; 85,000 tested, 0.14% active;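 active means inhibition above 20%; inactive means inhibition below 20%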;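 further: preformed 24 hr biofilms exposed to compound for 48 hr; 0% = biofilm without compound and 100% = blank killed by clotrimazole plus chlorhexidine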
D1 allo mod: D1 dopamine receptor (human) allosteric modulation | P21728 | HEK293 D1, CRE-luciferase, dopamine EC30 potentiation; actives deviate in either direction | B-score at 10 µM | 58,000 tested, 5.9% active;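 active means luminescence count or its row- and column-corrected plate score outside the 99.7% band of the plate's sample wells, on either side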
DAT uptake mod: modulates human dopamine transporter uptake under cocaine; B-score at 10 µM; Q01959; AID 449768; 110,000 tested, 1.3% active; LLC-PK1 hDAT cells, [14C]-dopamine uptake with cocaine IC80; actives deviate in either direction;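 active means Z score or B-score, a plate-position-corrected score, falls beyond the plate's 99.7% confidence bounds, in either direction; inactive means both scores lie inside the 99.7% bounds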;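 further: scored against the spread of the other compound wells on the same plate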
HePTP inhibitor: human HePTP phosphatase inhibition; P35236; recombinant HePTP phosphatase activity, OD absorbance; inhibition, % at 20 µM; 110,000 tested, 0.64% active; AID 521; in the data active means inhibition above about 50%;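 further: plate controls were vehicle for no effect and reference inhibitor for full effect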
PLAP act: human PLAP activation; activation fold at 20 µM; AID 696; purified PLAP enzyme, luminescent substrate read-out; hits give high values; P05187; 96,000 tested, 1.2% active; in the data active means activation fold above about 2
Active calls of the source: *; / = no result shown. Shown is part of a subset that was picked to be rich in hits.

SMILES	TNAP act mid DEA	Candida biofilm	D1 allo mod	DAT uptake mod	HePTP inhibitor	PLAP act
CC1=NC(Nc2nc(C)c3ccccc3n2)=NC(C)(C)C1	1	5	-4.1*	0.29	-4	1.4
CN(C)Cc1c(O)c[n+]([O-])c2ccccc12	/	/	/	/	103*	/
O=C(CSc1nc2sc3c(c2c(=O)n1-c1ccc(Cl)cc1)CCC3)Nc1ccccc1	/	/	/	/	9	/
O=C(/C=C\c1cccs1)NC(=S)Nc1ccc([N+](=O)[O-])cc1O	/	/	/	/	-19	/
CCOC(=O)CN(C(=O)CSc1nnc(Cc2ccccc2)n1-c1ccc(C)cc1)c1ccccc1	/	4	/	2.7*	/	/
COC(=O)c1sccc1NC(=O)c1ccc(Cl)s1	0.9	6	1.7	0.1	12	0.8
N=c1n(CCN2CCCCC2)c2ccccc2n1CC(O)c1ccc(Cl)c(Cl)c1 (stereo not drawn)	/	/	/	-0.11	/	2.1*
Cn1c2ccccc2c2nnc(SCC(=O)NCc3ccco3)nc21	/	/	/	/	104*	/
CCc1cccc(NC(=O)c2cnccn2)c1	/	/	/	/	-10	/
C/C(=N\NC(=O)c1ccc(O)cc1O)c1ccccn1	/	/	/	/	4	/
CCc1ccc(-c2cc(C(=O)N3CCN(c4ccc(F)cc4)CC3)c3ccccc3n2)cc1	/	/	/	/	7	/
CC(C)(C)c1nn(-c2ccccc2)c2[nH]c(=O)c(CNCc3ccc4c(c3)OCO4)cc12	/	-1	/	1.5	/	2.1*
Cc1noc(C)c1S(=O)(=O)Nc1ccc(C(=O)N2CCN(c3ccc(Cl)cc3)CC2)cc1	1	/	-3.7*	/	-12	1.1
Cc1cc(N2CCN(c3ccccc3)CC2)nc(NCc2ccccc2)n1	0.8	4	-3.5*	-0.55	10	0.9
CC(Sc1nc(N2CCOCC2)nc(N2CCOCC2)n1)C(=O)Nc1ccccc1 (stereo not drawn)	0.9	-2	0.48	-0.37	6	1
COc1cc(/C=N/N2C(=O)c3cccc4cccc(c34)C2=O)ccc1O	/	/	/	/	10	/
O=C(CCc1ccccc1)NC(NC(=S)Nc1cccc(Cl)c1)C(Cl)(Cl)Cl (stereo not drawn)	/	5	/	2.7	/	/
Cc1cc(Nc2ccccc2Br)n2nc(C)nc2n1	1	11	-0.15	/	12	/
CC(C)OC(=O)CSc1nnc(-c2ccco2)n1N	0.8	5	-3.1*	/	0	1.1
CCOc1ccc(N2C(=O)CC(N3CCN(C(=O)c4ccco4)CC3)C2=O)cc1 (stereo not drawn)	0.9	/	-0.014	-0.6	2	1.2
C=CCN1C(=O)/C(=C\c2ccc(-c3ccc(C(=O)O)cc3)o2)C(=O)NC1=S	/	/	/	/	102*	/
COc1ccc(OCC(=O)N2CCN(c3nnc(-c4ccccc4)c4ccccc34)CC2)cc1	1	8	-0.81	3*	2	1.5
COc1ccc(NC(=O)c2ccc(Nc3nnc(C)c4ccccc34)cc2)cc1	/	/	/	/	60*	/
COc1ccc(S(=O)(=O)N/N=C/c2ccc[nH]2)cc1	/	/	/	/	7	/
O=C(NC1CCCCCC1)c1cc(-c2ccco2)nc2ccccc12	/	/	/	/	98*	/
SMILES	TNAP act mid DEA	Candida biofilm	D1 allo mod	DAT uptake mod	HePTP inhibitor	PLAP act
Cn1c(=O)c(=O)n(C)c2cc(S(=O)(=O)Nc3ccc4c(c3)OCCO4)ccc21	0.9	6	-5.7*	-0.038	5	0.9
Cc1nc(SCC(=O)c2ccccc2)n[nH]1	0.9	7	-0.0071	0.73	-8	2.2*
O=C(Nc1cccc(Cl)c1)c1ccccc1Br	/	/	/	/	-7	/
Cc1[nH]c2ccccc2c1/C=C(/C#N)C(=O)Nc1cccc(Br)c1	/	/	/	/	-5	/
COc1ccc(NCc2nnc(SCC(=O)Nc3cc(C(F)(F)F)ccc3Cl)o2)cc1	1	4	0.28	0.92	6	2.3*
CC1=NN(C(=O)OC(C)(C)C)C(O)(c2ccc(Br)cc2)C1 (stereo not drawn)	/	/	/	/	-5	/
Cc1ccccc1-n1nc(C)c2cc(C(=O)NCc3cccnc3)sc21	0.9	/	-4.7*	-0.047	2	1.5
c1nc(N2CCOCC2)c2sc3nc(N4CCOCC4)c4c(c3c2n1)CCCC4	/	8	0.55	/	/	/
CC(C)(C)c1cc(Br)ccc1OCC(=O)Nc1ncn[nH]1	1	3	0.83	0.71	4	1.1
CCC1=NN2C(=N)/C(=C/c3ccc(-c4ccc(F)cc4)o3)C(=O)N=C2S1	/	/	/	/	-23	/
CCN(CC)S(=O)(=O)c1ccc(Cl)c(C(=O)NC)c1	0.9	11	-5.2*	-1.1	3	1
COc1ccc(OCC(=O)n2nc(C)cc2C)cc1	/	/	/	/	6	/
CCn1c2ccccc2c2cc(NC(C)=O)ccc21	/	44*	/	1.5	/	0.8
O=c1c2ccccc2nc(Cc2ccccc2)n1Nc1ccccc1	/	/	/	/	-3	/
CCOC(=O)C1=C(C)OC(N)=C(C#N)C1C1CCCCC1 (stereo not drawn)	0.9	8	-0.37	-0.37	7	1
O=c1oc2cc([N+](=O)[O-])ccc2nc1/C=C(\O)c1ccc(Br)cc1	/	/	/	/	8	/
CC(C)(C)OC(=O)CNC(=O)c1[nH]cnc1C(=O)N[C@@H](CCCCNC(=O)OC(C)(C)C)C(=O)OC(C)(C)C	/	/	/	2.8*	/	/
CC1=NN(c2nc(C)cc(C)n2)C(=O)C1CCC(C)C (stereo not drawn)	/	4	/	-1.1	/	2.3*
Cc1onc(-c2ccccc2)c1C(=O)N1CCN(c2ccc(Cl)cc2)CC1	/	/	/	/	104*	/
Cc1ccc(C(=O)N/C(=C/c2cccnc2)C(=O)Nc2ccc(Br)cc2)cc1	/	/	/	/	-4	/
CC(C)(C)OC(=O)N1CCC[C@H]1c1nnc(SCc2ccc(Cl)cc2Cl)o1	0.9	4	-1.3	-2.1*	-2	1.5
COc1cc(C=C2C(=O)c3ccccc3C2=O)cc(Br)c1OCC(=O)O	/	/	/	/	6	/
O=C(NCCc1ccc(Cl)cc1)C1CCCN(S(=O)(=O)c2cnc[nH]2)C1 (stereo not drawn)	0.9	25*	-0.14	0.24	6	1.3
CCCCOc1ccc(C(=O)Nc2cccc(C)n2)cc1	0.9	-8	-2.6	/	5	0.9
COc1ccc(OC)c(-c2nnc(NC(=O)C(C)Sc3nncn3C)s2)c1 (stereo not drawn)	1	23*	3.6	0.95	-3	1.2
SMILES	TNAP act mid DEA	Candida biofilm	D1 allo mod	DAT uptake mod	HePTP inhibitor	PLAP act
Cc1ccc2c(c1)N(C(=O)CN1C(=O)c3ccccc3C1=O)C(C)(C)c1ssc(=S)c1-2	/	/	/	/	-10	/
Fc1cccc(-c2cc3nc4c(c(N5CCC6(CC5)OCCO6)n3n2)CCCC4)c1	0.9	5	1.1	1.6	8	1.5
O=C1NC(=S)NC(=O)C1=Cc1cc(Cl)c(OCc2ccc(C(=O)O)cc2)c(Cl)c1	/	/	/	/	104*	/
COc1ccccc1C(=O)Nc1ncc2c(n1)CC(c1ccco1)CC2=O (stereo not drawn)	0.8	7	0.47	-3.8*	3	1.5
COC(=O)c1sccc1NC(=O)CSc1nnnn1-c1ccccc1C	/	27*	/	-0.72	/	1
Cc1cc(C)nc(/N=C(/N)Nc2ccccc2O)n1	/	/	/	/	-11	/
COC(=O)CSc1nnc(-c2ccoc2C)n1-c1ccc(C)cc1	0.9	7	1.1	0.23	5	1
CCOc1ccc(-c2nnc(-c3cccs3)o2)cc1OCC	0.9	4	5*	-0.21	4	1
CN(C)S(=O)(=O)N1CCN(C(=O)c2ccccc2)CC1	/	-1	/	-4.5*	/	0.9
Cc1nn(Cc2ccccc2Cl)c(C)c1NC(=O)NC12CC3CC(CC(C3)C1)C2	/	/	/	0.41	/	2*
Cc1ccc(-c2cc3c(nn2)-c2ccccc2C3=O)cc1	0.9	3	-5.7*	/	10	/
CCOc1ccc(OCC)c(C(=O)O)c1	/	/	/	/	9	/
